# Experimental data from article PMC11006913.
# Substitutions are numbered along the chain they refer to.
# Tests used:
# Experiment in all cases: PBM; 200 nM protein, PBS
# Details in all cases: dsDNA, one strand shown
# VENTX [1] = biological target: T1, VENTX (Homo sapiens, UniProt O95231 78-163, R121Q)
# T1 sequence: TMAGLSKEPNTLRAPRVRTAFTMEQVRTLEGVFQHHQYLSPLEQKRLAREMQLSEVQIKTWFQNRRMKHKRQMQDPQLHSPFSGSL
# SIX6 [2] = biological target: T2, SIX6 (Homo sapiens, UniProt O95475 114-200, L167I)
# T2 sequence: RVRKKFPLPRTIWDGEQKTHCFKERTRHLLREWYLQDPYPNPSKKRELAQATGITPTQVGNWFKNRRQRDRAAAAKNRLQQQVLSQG
# VENTX [3] = biological target: T3, VENTX (Homo sapiens, UniProt O95231 78-163)
# T3 sequence: T1 sequence with Q44R
# SIX6 [4] = biological target: T4, SIX6 (Homo sapiens, UniProt O95475 114-200, L143V)
# T4 sequence: T2 sequence with L30V, I54L
# SIX6 [5] = biological target: T5, SIX6 (Homo sapiens, UniProt O95475 114-200, H141N)
# T5 sequence: T2 sequence with H28N, I54L
# SIX6 [6] = biological target: T6, SIX6 (Homo sapiens, UniProt O95475 114-200, T165P)
# T6 sequence: T2 sequence with T52P, I54L
# VENTX [7] = biological target: T7, VENTX (Homo sapiens, UniProt O95231 78-163, Y115F)
# T7 sequence: T1 sequence with Y38F, Q44R
# SIX6 [8] = biological target: T8, SIX6 (Homo sapiens, UniProt O95475 114-200, L167M)
# T8 sequence: T2 sequence with I54M
# SIX6 [9] = biological target: T9, SIX6 (Homo sapiens, UniProt O95475 114-200, L143M)
# T9 sequence: T2 sequence with L30M, I54L
# SIX6 [10] = biological target: T10, SIX6 (Homo sapiens, UniProt O95475 114-200, L143I)
# T10 sequence: T2 sequence with L30I, I54L
# SIX6 [11] = biological target: T11, SIX6 (Homo sapiens, UniProt O95475 114-200, T165G)
# T11 sequence: T2 sequence with T52G, I54L
# SIX6 [12] = biological target: T12, SIX6 (Homo sapiens, UniProt O95475 114-200, T139Q)
# T12 sequence: T2 sequence with T26Q, I54L
# SIX6 [13] = biological target: T13, SIX6 (Homo sapiens, UniProt O95475 114-200, T165A)
# T13 sequence: T2 sequence with T52A, I54L
# SIX6 [14] = biological target: T14, SIX6 (Homo sapiens, UniProt O95475 114-200, L167V)
# T14 sequence: T2 sequence with I54V
# SIX6 [15] = biological target: T15, SIX6 (Homo sapiens, UniProt O95475 114-200)
# T15 sequence: T2 sequence with I54L
# VAX1 [16] = biological target: VAX1 (Homo sapiens, UniProt Q5SQQ9 86-172)
# VAX1 (Homo sapiens, UniProt Q5SQQ9 86-172), sequence (Q5SQQ9 86-172): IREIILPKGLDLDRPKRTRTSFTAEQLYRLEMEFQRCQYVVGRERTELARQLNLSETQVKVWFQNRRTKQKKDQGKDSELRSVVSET
# SIX6 [17] = biological target: T16, SIX6 (Homo sapiens, UniProt O95475 114-200, T165I)
# T16 sequence: T2 sequence with T52I, I54L
# VAX1 [18] = biological target: VAX1 (Homo sapiens, UniProt Q5SQQ9 86-172, T142I)
# VAX1 (Homo sapiens, UniProt Q5SQQ9 86-172, T142I), sequence (Q5SQQ9 86-172 T142I): as the sequence (Q5SQQ9 86-172) above, with T57I counted along it
# VAX1 [19] = biological target: VAX1 (Homo sapiens, UniProt Q5SQQ9 86-172, K157R)
# VAX1 (Homo sapiens, UniProt Q5SQQ9 86-172, K157R), sequence (Q5SQQ9 86-172 K157R): as the sequence (Q5SQQ9 86-172) above, with K72R counted along it
# HOXC9 [20] = biological target: HOXC9 (Homo sapiens, UniProt P31274 178-260, K195R)
# HOXC9 (Homo sapiens, UniProt P31274 178-260, K195R), sequence (P31274 178-260 K195R): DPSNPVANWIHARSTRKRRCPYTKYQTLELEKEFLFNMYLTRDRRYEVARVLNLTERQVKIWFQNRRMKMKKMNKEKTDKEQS
# HOXB6 [21] = biological target: HOXB6 (Homo sapiens, UniProt P17509 132-218, K202E)
# HOXB6 (Homo sapiens, UniProt P17509 132-218, K202E), sequence (P17509 132-218 K202E): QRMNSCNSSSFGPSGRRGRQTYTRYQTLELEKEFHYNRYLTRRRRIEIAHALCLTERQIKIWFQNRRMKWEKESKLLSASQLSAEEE
# HOXA2 [22] = biological target: HOXA2 (Homo sapiens, UniProt O43364 129-215, R185T)
# HOXA2 (Homo sapiens, UniProt O43364 129-215, R185T), sequence (O43364 129-215 R185T): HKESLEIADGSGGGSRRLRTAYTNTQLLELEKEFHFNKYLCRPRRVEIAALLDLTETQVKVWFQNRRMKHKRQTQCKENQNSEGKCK
# HOXC9 [23] = biological target: HOXC9 (Homo sapiens, UniProt P31274 178-260)
# HOXC9 (Homo sapiens, UniProt P31274 178-260), sequence (P31274 178-260): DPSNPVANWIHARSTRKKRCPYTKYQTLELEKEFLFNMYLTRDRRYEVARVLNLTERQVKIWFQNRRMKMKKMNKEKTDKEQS
# HOXC9 [24] = biological target: HOXC9 (Homo sapiens, UniProt P31274 178-260, R193K)
# HOXC9 (Homo sapiens, UniProt P31274 178-260, R193K), sequence (P31274 178-260 R193K): as the sequence (P31274 178-260) above, with R16K counted along it
# HOXA2 [25] = biological target: HOXA2 (Homo sapiens, UniProt O43364 129-215, R185K)
# HOXA2 (Homo sapiens, UniProt O43364 129-215, R185K), sequence (O43364 129-215 R185K): as the sequence (O43364 129-215 R185T) above, with T57K counted along it
# HOXC9 [26] = biological target: HOXC9 (Homo sapiens, UniProt P31274 178-260, R222W)
# HOXC9 (Homo sapiens, UniProt P31274 178-260, R222W), sequence (P31274 178-260 R222W): as the sequence (P31274 178-260) above, with R45W counted along it
# HOXA2 [27] = biological target: HOXA2 (Homo sapiens, UniProt O43364 129-215, Y150S)
# HOXA2 (Homo sapiens, UniProt O43364 129-215, Y150S), sequence (O43364 129-215 Y150S): as the sequence (O43364 129-215 R185T) above, with Y22S, T57R counted along it
# HOXA2 [28] = biological target: HOXA2 (Homo sapiens, UniProt O43364 129-215)
# HOXA2 (Homo sapiens, UniProt O43364 129-215), sequence (O43364 129-215): as the sequence (O43364 129-215 R185T) above, with T57R counted along it
# HOXB6 [29] = biological target: HOXB6 (Homo sapiens, UniProt P17509 132-218)
# HOXB6 (Homo sapiens, UniProt P17509 132-218), sequence (P17509 132-218): as the sequence (P17509 132-218 K202E) above, with E71K counted along it
sequence,measurement,setting,value
CAAGGCCC,binding signal,VENTX [1],"7.94 upbm affinity estimate (log intensity, higher = more binding, comparable within an allelic series)"
same,binding signal,SIX6 [2],"8.9 upbm affinity estimate (log intensity, higher = more binding, comparable within an allelic series)"
same,binding signal,VENTX [3],"7.78 upbm affinity estimate (log intensity, higher = more binding, comparable within an allelic series)"
same,binding signal,SIX6 [4],"8.85 upbm affinity estimate (log intensity, higher = more binding, comparable within an allelic series)"
same,binding signal,SIX6 [5],"8.89 upbm affinity estimate (log intensity, higher = more binding, comparable within an allelic series)"
same,binding signal,SIX6 [6],"8.97 upbm affinity estimate (log intensity, higher = more binding, comparable within an allelic series)"
same,binding signal,VENTX [7],"7.82 upbm affinity estimate (log intensity, higher = more binding, comparable within an allelic series)"
same,binding signal,SIX6 [8],"8.85 upbm affinity estimate (log intensity, higher = more binding, comparable within an allelic series)"
same,binding signal,SIX6 [9],"8.93 upbm affinity estimate (log intensity, higher = more binding, comparable within an allelic series)"
same,binding signal,SIX6 [10],"8.82 upbm affinity estimate (log intensity, higher = more binding, comparable within an allelic series)"
same,binding signal,SIX6 [11],"8.95 upbm affinity estimate (log intensity, higher = more binding, comparable within an allelic series)"
same,binding signal,SIX6 [12],"8.93 upbm affinity estimate (log intensity, higher = more binding, comparable within an allelic series)"
same,binding signal,SIX6 [13],"8.92 upbm affinity estimate (log intensity, higher = more binding, comparable within an allelic series)"
same,binding signal,SIX6 [14],"8.98 upbm affinity estimate (log intensity, higher = more binding, comparable within an allelic series)"
same,binding signal,SIX6 [15],"8.89 upbm affinity estimate (log intensity, higher = more binding, comparable within an allelic series)"
same,binding signal,VAX1 [16],"7.02 upbm affinity estimate (log intensity, higher = more binding, comparable within an allelic series)"
same,binding signal,SIX6 [17],"8.88 upbm affinity estimate (log intensity, higher = more binding, comparable within an allelic series)"
same,binding signal,VAX1 [18],"7.07 upbm affinity estimate (log intensity, higher = more binding, comparable within an allelic series)"
same,binding signal,VAX1 [19],"6.96 upbm affinity estimate (log intensity, higher = more binding, comparable within an allelic series)"
CCCCTCGG,binding signal,VENTX [1],"8.03 upbm affinity estimate (log intensity, higher = more binding, comparable within an allelic series)"
same,binding signal,HOXC9 [20],"9.54 upbm affinity estimate (log intensity, higher = more binding, comparable within an allelic series)"
same,binding signal,VENTX [3],"7.93 upbm affinity estimate (log intensity, higher = more binding, comparable within an allelic series)"
same,binding signal,VENTX [7],"8.04 upbm affinity estimate (log intensity, higher = more binding, comparable within an allelic series)"
same,binding signal,HOXB6 [21],"8.78 upbm affinity estimate (log intensity, higher = more binding, comparable within an allelic series)"
same,binding signal,HOXA2 [22],"7.19 upbm affinity estimate (log intensity, higher = more binding, comparable within an allelic series)"
same,binding signal,HOXC9 [23],"9.64 upbm affinity estimate (log intensity, higher = more binding, comparable within an allelic series)"
same,binding signal,HOXC9 [24],"9.54 upbm affinity estimate (log intensity, higher = more binding, comparable within an allelic series)"
same,binding signal,HOXA2 [25],"10.3 upbm affinity estimate (log intensity, higher = more binding, comparable within an allelic series)"
same,binding signal,VAX1 [16],"7.12 upbm affinity estimate (log intensity, higher = more binding, comparable within an allelic series)"
same,binding signal,HOXC9 [26],"9.5 upbm affinity estimate (log intensity, higher = more binding, comparable within an allelic series)"
same,binding signal,VAX1 [18],"7.07 upbm affinity estimate (log intensity, higher = more binding, comparable within an allelic series)"
same,binding signal,HOXA2 [27],"10.4 upbm affinity estimate (log intensity, higher = more binding, comparable within an allelic series)"
same,binding signal,HOXA2 [28],"7.11 upbm affinity estimate (log intensity, higher = more binding, comparable within an allelic series)"
same,binding signal,VAX1 [19],"7.1 upbm affinity estimate (log intensity, higher = more binding, comparable within an allelic series)"
same,binding signal,HOXB6 [29],"8.89 upbm affinity estimate (log intensity, higher = more binding, comparable within an allelic series)"
CTGGGACC,binding signal,VENTX [1],"8.08 upbm affinity estimate (log intensity, higher = more binding, comparable within an allelic series)"
same,binding signal,HOXC9 [20],"9.45 upbm affinity estimate (log intensity, higher = more binding, comparable within an allelic series)"
same,binding signal,VENTX [3],"8.05 upbm affinity estimate (log intensity, higher = more binding, comparable within an allelic series)"
same,binding signal,VENTX [7],"8.06 upbm affinity estimate (log intensity, higher = more binding, comparable within an allelic series)"
same,binding signal,HOXC9 [23],"9.59 upbm affinity estimate (log intensity, higher = more binding, comparable within an allelic series)"
same,binding signal,HOXC9 [24],"9.43 upbm affinity estimate (log intensity, higher = more binding, comparable within an allelic series)"
same,binding signal,HOXC9 [26],"9.65 upbm affinity estimate (log intensity, higher = more binding, comparable within an allelic series)"
